This excerpt belongs to a sample that is enriched for hits.
ROC1-CUL1 inh – human ROC1-CUL1 E3 ligase inhibition; in vitro K48 di-Ub FRET, acceptor:donor ratio, 45 min; hit rate 0.6% among 140,000; inhibition, % at 10 µM; in the data active = inhibition above about 25%
Target sequence (P62877 whole entry, looked up): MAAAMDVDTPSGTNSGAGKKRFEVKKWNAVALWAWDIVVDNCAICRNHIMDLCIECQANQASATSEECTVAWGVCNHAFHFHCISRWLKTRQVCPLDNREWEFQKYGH
Target sequence (Q13616 whole entry, looked up): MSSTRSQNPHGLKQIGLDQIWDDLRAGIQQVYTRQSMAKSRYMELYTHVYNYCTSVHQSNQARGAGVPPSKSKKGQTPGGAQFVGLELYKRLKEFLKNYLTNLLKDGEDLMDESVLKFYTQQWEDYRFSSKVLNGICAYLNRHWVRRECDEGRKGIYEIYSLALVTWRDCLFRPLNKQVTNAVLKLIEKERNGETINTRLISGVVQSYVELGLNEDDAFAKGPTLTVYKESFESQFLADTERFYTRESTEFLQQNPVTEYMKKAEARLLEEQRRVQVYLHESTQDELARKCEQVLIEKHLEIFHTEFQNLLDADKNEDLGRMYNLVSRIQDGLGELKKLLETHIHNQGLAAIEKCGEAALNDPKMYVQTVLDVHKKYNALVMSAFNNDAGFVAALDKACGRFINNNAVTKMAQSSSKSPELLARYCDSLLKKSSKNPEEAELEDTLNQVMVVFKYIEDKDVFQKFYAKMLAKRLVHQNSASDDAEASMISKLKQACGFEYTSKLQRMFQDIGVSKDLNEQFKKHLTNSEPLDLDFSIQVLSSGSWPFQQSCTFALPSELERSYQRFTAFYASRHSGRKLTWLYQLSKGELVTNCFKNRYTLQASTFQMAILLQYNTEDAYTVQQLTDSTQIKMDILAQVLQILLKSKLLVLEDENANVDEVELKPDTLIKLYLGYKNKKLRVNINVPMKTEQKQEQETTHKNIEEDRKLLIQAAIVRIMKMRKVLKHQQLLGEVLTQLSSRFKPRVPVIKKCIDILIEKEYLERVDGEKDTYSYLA
* = called active by the depositor.

SMILES	ROC1-CUL1 inh
O=C(CSc1nc(-c2ccc(F)cc2)nc2c1Cc1ccccc1O2)Nc1cccc(C(=O)O)c1	25.2*
COc1ccc(Cl)c2sc(NC(=O)c3ccc(S(=O)(=O)N4CCCC4)cc3)nc12	1.9
CCn1c(CN2c3ccccc3Sc3ccccc32)nnc1SCC(C)=O	6.0
O=C(Nc1ccc(F)c(Cl)c1)N1CCN2CCCCC2C1 (configuration not stated)	-4.4
O=C(NNc1ncccc1[N+](=O)[O-])NC1CCCCC1	-5.3
COc1cccc(N2C(=O)/C(=C/c3ccc(C(=O)O)cc3)SC2=S)c1	2.7
CC(=O)c1ccccc1OC(=O)c1ccc(Cl)cc1Cl	9.3
COc1ccccc1/C=C1\Oc2cccc(OC)c2C1=O	10.3
Fc1ccc(-c2nn3c(-c4ccco4)nnc3s2)cc1	-0.1
CSc1nn(-c2cc(Oc3cc(C)cc(C)c3)nc(-c3ccccc3)n2)c(N)c1C#N	0.1
Cc1ccc(N=Cc2cc3c(cc2O)OC(=N)C(C#N)C3c2cccc(F)c2)c(C)c1 (configuration not stated)	2.8
CCSc1nnc2c(n1)OC(c1ccc3c(c1)OCO3)Nc1ccc(Br)cc1-2 (configuration not stated)	4.3
C=CCn1cc(CN2C[C@H]3OC(=O)N(Cc4ccccn4)[C@H]3C2)c(C)n1	-9.1
COc1cc(/C=C2\C(=O)NN(c3ccccc3)C2=O)ccc1OCc1ccccc1	13.9
Cc1ccc(/C=C(/C#N)c2nc3ncccc3[nH]2)c(C)c1	4.9
N#CSc1ccc(N=CC2C(=O)NC(=O)N(c3cccc(Cl)c3)C2=O)cc1 (configuration not stated)	0.9
O=C(NCc1nc(-c2ccncc2)n[nH]1)Nc1nnc(C2CCC2)s1	2.9
CCOC(=O)NC1(C(F)(F)F)NC(=O)N(c2ccc(C)c(C)c2)C1=O (configuration not stated)	16.3
O=C(CCn1c(=O)c2cccn2c2cccnc21)NCc1ccccc1Cl	-6.9
COc1ccc(CNCCCn2cccn2)cc1OCC(O)CN(C)C(C)C (configuration not stated)	-2.2
COCCN(Cc1ccc(OC)cc1)C(NC(=O)c1ccc(Cl)cc1)(C(F)(F)F)C(F)(F)F	0.1
N#Cc1nc(N2CCOCC2)nc(N2CCOCC2)n1	0.8
O=C(CSc1nc(-c2ccc(F)cc2)cc(C(F)(F)F)n1)NCc1cccs1	-2.0
CCOc1cc(CNCC2CCCO2)cc(Br)c1OCC(N)=O (configuration not stated)	6.3
COc1cc(Br)c(Br)c(/C=C2\SC(c3ccc(C)cc3)=NC2=O)c1O	93.0*
SMILES	ROC1-CUL1 inh
COc1c(Cl)cc2c(c1Cl)NC(=O)C(Cl)(Cl)C2=O	45.5*
O=C1/C(=C/c2ccc(Cl)cc2)COc2ccc3ccccc3c21	15.0
O=C(COc1ccccc1Cl)Nc1ccc2nc(SCC(=O)N3CCOCC3)sc2c1	-2.7
CCOc1ccc(CNC(=O)c2ccc3[nH]c(C)c(C)c3c2)cc1OC	6.0
Cc1ccc(C2=NN3C(=N)/C(=C/c4ccc5c(c4)OCO5)C(=O)N=C3S2)cc1	11.4
CC1=NN(c2ccccc2)C(=O)C1N=Nc1cc(Cl)ccc1C(F)(F)F (configuration not stated)	-6.7
O=C(O)c1ccnc(SCC(=O)c2ccccc2)c1	6.3
CC(=O)c1cnn(-c2cc(Oc3cccc(C)c3)ncn2)c1C	-9.2
CCc1cccc(C)c1NC(=O)CSc1nc2ccccc2s1	-2.6
O=C(O)CC(Nn1c(O)c(C2=c3ccccc3=NC2=O)sc1=S)C(=O)O (configuration not stated)	-2.3
Cc1[nH]c2ccccc2c1C(c1cccc(O)c1)c1c(C)[nH]c2ccccc12	1.7
CC(=O)c1ccc(NC(=O)CCc2c(C)nc3c(c(C)nn3-c3ccc(C)cc3)c2C)cc1	-5.7
OCc1ccccc1C#Cc1ccccc1	0.6
Cc1ccc(NC(=O)C(Cc2c[nH]c3ccccc23)NC(=O)OCc2ccccc2)cc1 (configuration not stated)	5.4
Cc1csc2nc(COC(=O)c3ccccc3NC(=O)c3ccc(C(C)(C)C)cc3)cc(=O)n12	1.2
COc1cccc2c1NC(=O)C(Cl)(Cl)C2=O	-2.5
CC(=O)c1ccc(NC(=O)CN(C)S(=O)(=O)c2cnc[nH]2)cc1	-6.4
C=CCn1c(SCC(=O)Nc2cccc(C(F)(F)F)c2)nc2scc(-c3ccco3)c2c1=O	33.9*
CCOC(=O)c1sc(N2C(=O)C=CC2=O)c(C#N)c1C	71.8*
Cc1cc(C)n(Cc2nc(-c3c(C)ncc4c3CCN(CC3CC3)C4)no2)n1	36.9*
CC(=O)c1cccc(NC(=O)c2ccc(Cl)c(S(=O)(=O)N3CCOCC3)c2)c1	34.0*
CN(C)CC/C=C1/c2cc(Br)ccc2CSc2ccccc21	-6.9
CC(C)(O)C(=O)/C=C/c1cccc2ccccc12	53.9*
COC(=O)[C@@H]1C(c2ccccc2)(c2ccccc2)[C@@]1(C)C(=O)OC	-3.4
COc1ccc(NC(=O)CN2C(=O)S/C(=C/c3cccn3-c3ccc(C)c(C)c3)C2=O)cc1	-2.4
SMILES	ROC1-CUL1 inh
CC(=O)Nc1ccc(Oc2c([N+](=O)[O-])cnc3ccccc23)cc1	-4.9
Cc1ccc(S(=O)(=O)n2ncc(Cl)c(Cl)c2=O)cc1	-5.1
N=C1C(=O)c2c(N)cccc2C(=O)C1Br (configuration not stated)	102.5*
CC(=O)N1CCc2cc(S(=O)(=O)NC(CC(C)C)C(=O)NCc3ccccc3)ccc21 (configuration not stated)	2.7
O=C(NC1CCCCC1)c1ccccc1NC(=O)C1CC=CCC1C(=O)O (configuration not stated)	5.2
CCCC1=C(C(=O)OCC)C(c2ccc(F)cc2)C(C#N)C(=N)O1 (configuration not stated)	-2.5
Cc1cc(C)nc(NC(=O)/C=C/c2ccc(Cl)c(Cl)c2)c1	-1.9
O=C1CC(CSc2nc3ccccc3[nH]2)=NC(=O)N1	10.5
O=C1/C(=C\c2ccco2)SC(=S)N1c1cccc(O)c1	9.1
O=C1NC(=O)C(=Cc2cc(Br)c(I)o2)C(=O)N1	79.7*
CC1=C(C)C(=O)C(c2cccs2)=C(C)C1=O	-3.3
COC(=O)c1c(-c2ccc(C)cc2)csc1NC(=O)c1cccs1	-1.9
Cc1ccc(/C=C2\CCc3ccccc3C2=O)o1	-4.2
COc1ccc(CNC(=O)c2nc(S(=O)(=O)Cc3ccccc3)ncc2Cl)cc1	-4.7
COc1ccc(N2CCN(CCCNC(=O)c3cc(Nc4ccc(OC)cc4OC)nc4ccccc34)CC2)cc1	-6.6
Fc1ccc(-c2cc(-c3nc(-c4ccc(Cl)cc4)no3)[nH]n2)cc1	-11.4
C=CCNCC1=C(Sc2ccccc2)c2sc(NC(C)=O)c(C(=O)OCC)c2CC1	0.0
CCOc1ccc(OCCNC2CCCC2)cc1	-1.2
Cc1nn(C(=O)c2ccc(COc3ccccc3Cl)cc2)c(C)c1Br	-7.4
CCc1ccc(S(=O)(=O)Nc2cc(SCC(=O)O)c(O)c3ccccc23)cc1	107.6*
Cc1[nH]n(-c2ccccc2)c(=O)c1/C=N/NC(=O)Cc1ccc(Br)cc1	0.2
Cc1[nH]n(-c2ccccc2)c(=O)c1C(C[N+](=O)[O-])c1ccc(F)cc1 (configuration not stated)	59.4*
CCc1ccccc1N(C)C(=O)c1cc2c(s1)-c1c(C)cccc1OC2	-4.3
CCOc1cc(/C=C2\C(=O)N(c3ccc(C(=O)O)cc3)N=C2C(F)(F)F)cc(Br)c1O	62.4*
COc1ccc2c(c1)C(N1CCN(C)CC1)Cc1cc(Cl)ccc1S2 (configuration not stated)	-11.9
CCOc1ncnc(OCC)c1[N+](=O)[O-]	-9.7
O=c1c2ccccc2n(-c2cccc([N+](=O)[O-])c2)c2ccccc12	8.8
O=C(O)CCNc1cccc2ncccc12	80.8*
